About 83,000 compounds went through this panel and 20% of them were active in at least one assay; those are over-represented in the sample as a whole.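 Growth was measured after 48 h exposure to one concentration of compound in 96-well plates. Values under 10 count as active.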 Activity calls are given as the source filed them.

The subject of the experiment is HL-60(TB) leukemia. The experiment in a line: NCI-60 one-dose screen, 48 h (100 = growth as untreated, 0 = no growth, -100 = all killed). As to conditions: 10 µM unless noted.
In the case of `COc1cc(-c2nccc3[nH]c(-c4cccc5[nH]ccc45)nc23)cc(OC)c1OC`, the growth was -41.1% (active). `Cc1cc(Cl)ccc1Nc1nc(C(F)(F)F)ccc1C(=O)N/N=C/c1ccc(Cl)cc1`: the growth is -33.8% (active). For the molecule `Cc1cc(-c2ccc(N=Nc3c(C)nn(-c4ccc(S(=O)(=O)O)cc4)c3O)c(C)c2)ccc1N=Nc1ccc(O)c(C(=O)O)c1`, the growth is 99% (inactive). In the case of `CCC1CCc2nc3sc(C(=O)Nc4cccc(C)c4)c(N)c3cc2C1` (stereo not given), the growth is 55.7% (inactive). Consider `S=c1ccnc[nH]1`, for which the growth was 59.3% (inactive). For `CC(=O)N1N=C(c2ccc(Nc3nc(Nc4ccc(F)cc4)nc(Nc4ccc(Cl)cc4)n3)cc2)CC1c1ccc(N(C)C)cc1` (stereo not given) the value was 19% (inactive). The value for `O=C(NC1CCC(Br)CC1)C1CCCC(S(=O)(=O)NC2CCCCC2)C1` (stereo not given) was 4.46% [25 µM] (active); that for `CCN1C(=O)N(CC)C2Nn3c(s/c(=C4\C(=O)Nc5ccccc54)c3=O)=NC21` (stereo not given) was 27.8% (inactive).

Regarding `NC(=NCc1ccccc1)C(N=Nc1ccccc1)C(=O)NCc1ccccc1` (stereo not given), the growth was 72% (inactive).

Consider `CC(=O)OCC1SC(OC(C)=O)C(NC(=O)/C=C/CCl)C(OC(C)=O)C1OC(C)=O` (stereo not given), for which the growth was 79.9% (inactive). The value for `COc1ccc(/C=N/NC(=O)c2cccc3cc[nH]c23)cc1O` was 10.1% (inactive). The value for `CCCN1C(=O)/C(=c2\sc3n(c2=O)C2C(NN=3)N(CC)C(=O)N2CC)c2ccccc21` (stereo not given) was -40.8% (active); that for `Cc1nc2sc(C(=O)Nc3cccc4c3OCCO4)c(N)c2cc1C(C)O` (stereo not given) was 8.35% (active). With `Cn1c(C(N)=O)cc2c1-c1nc(Nc3ccccc3)ncc1CCC2`, the growth is 40.6% (inactive). The value for `COc1ccc(S(=O)(=O)N2CCN(c3cc4c(cc3F)c(=O)c(C(=O)O)cn4C3CC3)CC2)c(OC)c1` was 87.1% (inactive); that for `CN(CCC#N)c1ccc(/C=C2\NC(=O)NC2=O)cc1` was 92.2% (inactive). The value for `COc1ccc(Nc2nc(N)nc3c2CCN(Cc2ccc(OC)cc2OC)C3=O)cc1` was 59.1% (inactive); that for `O=C(N=Nc1c(O)[nH]c2ccccc12)Nc1ccccc1Cl` was 78.3% (inactive); that for `O=Nc1ccc(NC(=O)Nc2ccc([N+](=O)[O-])cc2)cc1` was 89.8% (inactive).

As to `O=C(Nc1ccc(Cl)cc1)Nc1nc2ccc(OC(F)(F)F)cc2o1`, the growth is 83.3% (inactive). Take `CCOC(=O)c1[nH]c(C)c(C(C)=O)c1C`: the growth is 102% (inactive). On to `CN(C)c1ccc2cc(-c3ccccc3F)c(N)nc2c1`, for which the growth was 5.36% (active). Regarding `N#Cc1c(-c2ccc(F)cc2)cc(-c2cccc(Cl)c2)[nH]c1=O`, the growth is 84.9% (inactive).

For the molecule `CC(=O)c1ccc(-n2c(-c3cc(-c4ccsc4)n[nH]3)n[nH]c2=S)cc1`, the growth was 112% (inactive). In the case of `Nc1ccc(-c2nc3ccc4[nH]ncc4c3c3c2CCCC3)cc1F`, the growth was 8.91% (active). For `Cc1nnc2c(Cc3ccccc3)nc3ccccc3n12` the value was 95.7% (inactive); for `CN1C(=O)C(C2=NN(C=O)C(c3ccc(F)cc3)C2)C(=O)N(C)C1=O` (stereo not given), 105% (inactive).

In the case of `CCC(C)(CC)c1ccc(O)c(C)c1`, the growth was 105% (inactive).

For `CN1CCN(Cc2ccc(NC(=O)c3cccc(C#Cc4cnc(N)c5ncccc45)c3F)cc2C(F)(F)F)CC1`, the growth was 12% (inactive). For `CC1=CC(=O)C(C(C)C)=CC1=Nc1cc(Br)c(O)c(Br)c1` the value was -9.85% (active); for `O=S(=O)(c1ccccc1)N1CCCc2ccccc21`, 103% (inactive); for `NC(=O)SCC(=O)Nc1ccc(S(N)(=O)=O)cc1`, 103% (inactive). On to `Cc1cc(C(=O)NOCCO)c(Nc2ccc(I)cc2F)n(C)c1=O`, for which the growth is 20.8% (inactive). With `CC(C)[C@H]1CC[C@H]2[C@@H](CC[C@H]3[C@](C)(CN)CCC[C@]23C)C1`, the growth was 71.8% (inactive). For `CCN(CC)CCNC(=O)c1c(C)[nH]c(/C=C2\C(=O)Nc3ccc(F)cc32)c1C` the value was -23% (active); for `OC(CN1CCCC2CCCCC21)c1cc2ccccc2c2ccccc12` (stereo not given), 84.9% (inactive); for `Oc1cccc(-c2nc(N3CCOCC3)c3c4c(sc3n2)CCCC4)c1`, 74.7% (inactive).

With `COc1ccc(-n2c(SCc3cc(OC)c(OC)c(OC)c3)nc3ccc(C)cc3c2=O)cc1`, the growth was 31.1% (inactive). Consider `COc1cccc(-c2nn(-c3ccccc3)cc2-c2ccnc(N3CCOCC3)c2)c1`, for which the growth is 44.9% (inactive). Consider `Cc1ccc(S(=O)(=O)n2cc(CNc3ccc(N4CCOCC4=O)cc3)c3ccccc32)cc1`, for which the growth is 66.7% (inactive).

For the origin of these results see PubChem BioAssay (NCI).
